Pf growth 96h: Primary qHTS for delayed death inhibitors of the malarial parasite plastid, 96 hour incubation; P. falciparum luciferase reporter growth, 96 h; Potency, µM (highest dose often 28.7 µM), hits mostly inhibitors; actives 6.9% (n = 320,000)
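Compounds incubated with erythrocytes infected by luciferase-expressing P. falciparum (2% hematocrit, 0.05% parasitemia final) for 96 hours, 37 C in 5% CO2. Growth inhibition scored as decreased luciferase luminescence.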
Sm TGR inh: qHTS Assay for the Inhibitors of Schistosoma Mansoni Peroxiredoxins; purified TGR, DTNB reduction, TNB absorbance 405 nm; Potency, µM (series often up to 114 µM), actives largely listed as inhibitors; Schistosoma mansoni thioredoxin glutathione reductase (TGR), Q962Y6; actives 3% (n = 360,000); note: nearly all actives have a fitted effect of over 60% in size
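TGR 20 nM + NADPH 100 uM (dispensed conc.), cpd preinc 15 min RT; start with NADPH (500 uM addition) then DTNB (15 mM addition). Kinetic TNB absorbance, 405 nm filter. Four-parameter Hill fit across titration.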
SARS PLpro yeast: qHTS of Yeast-based Assay for SARS-CoV PLP; S. cerevisiae expressing SARS-CoV PLpro, growth rescue; actives 0.19% (n = 330,000); Potency, µM (doses to about 32.9 µM), most hits filed as activators; calls by dose curve; note: nearly all actives have a fitted effect of over 55% in size
Pf growth 48h: Primary qHTS for delayed death inhibitors of the malarial parasite plastid, 48 hour incubation; P. falciparum luciferase growth in erythrocytes, 48 h; Potency, µM (doses to about 28.7 µM), usual class: inhibitors; actives 5.9% (n = 310,000); AID 504832, 2011
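Luminescence readout; reporter = integrated firefly luciferase in P. falciparum. RBC culture at 2% hematocrit, 0.1% parasitemia final, 37 C/5% CO2; decreased signal taken as growth inhibition.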
Each line names hits and unclear results; the compound was inactive in the other large screens. A selection: hits, their analogues and other compounds. The true share with any hit is near 12%. Unless noted, calls come from the whole dose curve; as a rule, active = well fitted curve in the direction sought with a large enough effect; inconclusive = small, poorly fitted or top-dose-only effect, or another doubt; inactive = no such curve, though single readings can be large; an effect the other way counts as inactive or inconclusive.

N#CC1=C(N)OC2=C(CCc3ccccc32)C1c1ccccc1 (stereo unspecified)	Pf growth 48h 12µM
COc1ccc([C@]23Cc4cc(OC)c(OC)cc4C(O2)c2c(cc(C)n(Cc4ccccc4)c2=O)O3)cc1	Pf growth 96h 1.51µM, Sm TGR inh inconclusive, Pf growth 48h inconclusive
Cc1cccc(CN2C(=O)N/C(=C/c3cc(C)n(-c4cc(C)ccn4)c3C)C2=O)c1	Pf growth 48h 12µM (no result: Pf growth 96h)
Cc1ccc(Nc2c(-c3ccco3)nc3ccc(C)cn23)cc1	none (no result: Pf growth 96h, SARS PLpro yeast, Pf growth 48h)
Cc1cn(C)c(CC(=O)N2CCN(c3ccccc3F)CC2)c1C(=O)O	none (no result: Pf growth 96h, SARS PLpro yeast, Pf growth 48h)
Cc1cn(C)c(CC(=O)Nc2ccc(F)cc2Cl)c1C(=O)O	none (no result: Pf growth 96h, SARS PLpro yeast, Pf growth 48h)
COc1ccc(N/N=C(/N=Nc2nc(C)cc(=O)[nH]2)c2ccccc2)cc1	SARS PLpro yeast inconclusive, Pf growth 48h 1.7µM (no result: Pf growth 96h)
Cc1cccc(C)c1N1C(=O)C2ON(c3ccccc3)C(c3ccncc3)C2C1=O (stereo unspecified)	Pf growth 96h inconclusive
CCCn1c(=O)n(C)c(=O)c2c(SCC(=O)NCc3ccco3)nc(C3CC3)nc21	Pf growth 96h 4.15µM, Sm TGR inh inconclusive (no result: Pf growth 48h)
Cc1cccc(N2CCN(C(=O)CCc3c(C)nc4ncnn4c3C)CC2)c1C	none (no result: Pf growth 96h, SARS PLpro yeast, Pf growth 48h)
COc1ccc(CCNC(=O)c2nn(C)c3c2CS(=O)(=O)c2ccccc2-3)c(OC)c1	Pf growth 96h inconclusive
O=C(NC1CC2CCC(C1)N2Cc1ccccc1)c1ccccc1Cl (stereo unspecified)	Pf growth 96h 13.1µM
CCCC[C@]12Cc3c(ccc4ccccc34)C(O1)C1=C(O2)C(=O)c2ccccc2C1=O	Sm TGR inh inconclusive, Pf growth 48h 1.51µM
COC(=O)C1=C(c2ccc(Cl)c(C(F)(F)F)c2)C[C@@H]2CC[C@H]1N2C(=O)N1CCOCC1	Pf growth 96h inconclusive, Pf growth 48h inconclusive
O=C(NCCSc1ccc(Br)cc1)c1ccc2nc[nH]c2c1	none
CCOc1ccc(CNC(=O)CCCn2nc(C)c3c(C)n(-c4ccc(C)cc4)nc3c2=O)cc1	none
CCN(CC)CCNC(=O)c1ccc(NC(=O)c2cccc(S(=O)(=O)N3c4ccccc4CC3C)c2)cc1 (stereo unspecified)	none
CC(=O)Nc1ccc(NS(=O)(=O)c2ccc3[nH]c4c(c3c2)CCCCC4)cc1	none (no result: Pf growth 96h, SARS PLpro yeast, Pf growth 48h)
CCC(c1nnnn1Cc1cccs1)N1CCN(c2nc3ccccc3s2)CC1 (stereo unspecified)	Pf growth 96h inconclusive, Pf growth 48h 9.3µM
CCC1Oc2ccc(C)cc2N(CC(=O)N2CCCC2)C1=O (stereo unspecified)	Pf growth 96h inconclusive
O=C1C2CCCCC2C(=O)N1c1ccc(S(=O)(=O)Nc2ncccn2)cc1 (stereo unspecified)	Pf growth 96h inconclusive
CCOC(=O)CSc1ccc(C(=O)NCCCN2CCOCC2)cc1[N+](=O)[O-]	Pf growth 96h inconclusive
CCCCn1nc(C(=O)N[C@@H](CCSC)c2nc3ccccc3[nH]2)c2ccccc2c1=O	Pf growth 96h 12µM, Pf growth 48h inconclusive (no result: SARS PLpro yeast)
COc1ccc(-c2c3c(=O)n(C)c(=O)n(C)c3cn2Cc2cccnc2)cc1	Pf growth 96h inconclusive, Sm TGR inh inconclusive
Cc1ccc(OCc2nnc(SCc3nc4ccccc4[nH]3)n2Cc2ccco2)cc1	Pf growth 96h 6.6µM, Pf growth 48h inconclusive
CCOC(=O)c1oc2c(CN3CCN(C)CC3)c(O)ccc2c(=O)c1-c1ccccc1OC	Pf growth 96h 9.28µM
COc1ccccc1NC(=O)Cn1c(SCC(=O)N(C)c2ccccc2)nc2ccccc21	none (no result: Pf growth 96h, SARS PLpro yeast, Pf growth 48h)
Cc1ccc(-c2nc3ccccc3[nH]2)cc1NC(=O)/C=C/c1ccco1	Pf growth 96h inconclusive, Sm TGR inh 20µM, Pf growth 48h inconclusive
CC1CC(C)CN(C(=O)CN2C(=O)NC(c3ccccc3)(c3ccccc3)C2=O)C1 (stereo unspecified)	Pf growth 96h inconclusive, Pf growth 48h inconclusive
CCN(CC)S(=O)(=O)c1cccc(C(=O)Nc2cc3oc4ccccc4c3cc2OC)c1	Pf growth 96h inconclusive
COc1ccc(NS(=O)(=O)c2ccc(C)c(NC(=O)c3ccc(C)c(S(=O)(=O)N4CCOCC4)c3)c2)cc1	Pf growth 96h 15µM, Pf growth 48h inconclusive
CN(C)c1ccc(C(c2ccc(N(C)C)cc2)c2ccc([N+](=O)[O-])cc2)cc1	Pf growth 96h 12µM
O=C(CSc1nc2ncc(Br)cc2[nH]1)Nc1ccccc1-c1ccccc1	Pf growth 96h inconclusive
COC/C=C/C1=CC2=CC(=O)C(C)(OC(=O)c3cnc4ccccc4n3)C(=O)C2=CN1Cc1ccc(OC)cc1 (stereo unspecified)	Pf growth 96h inconclusive, Sm TGR inh 15.8µM, Pf growth 48h inconclusive
CCCOC(=O)c1cc(NC(=O)/C=C/c2ccccc2)ccc1O	Pf growth 96h 10µM, Pf growth 48h inconclusive
COc1cc(NS(=O)(=O)c2ccc(NC(=S)NC(=O)C(C)(C)C)cc2)nc(OC)n1	none (no result: Pf growth 48h)
COc1ccc(NC(=O)c2ccco2)cc1NC(=O)COc1ccccc1	none
C=C(c1ccccc1Cl)[n+]1ccccc1	Pf growth 96h 1.65µM, Pf growth 48h 2.94µM
CCNC(=S)NN=C1c2ccccc2-c2ccccc21	Pf growth 96h 4.65µM
COc1cc(/C=N/n2cc(-c3ccccc3)[nH]c2=S)cc(OC)c1O	Pf growth 96h inconclusive, Pf growth 48h 12µM
COc1ccc(CNC(=O)CN(C)c2nn3c(=O)cc(C)nc3s2)cc1	none (no result: Pf growth 96h, SARS PLpro yeast, Pf growth 48h)
CCOc1ccc(-n2c(-c3ccccc3)c[n+]3c2CCCCC3)cc1	Pf growth 96h inconclusive, Pf growth 48h inconclusive
Cc1sc(=NC(=O)c2ccco2)n(C)c1-c1ccc(Cl)cc1	Pf growth 96h 10µM, Pf growth 48h inconclusive
CCN(c1ccccc1)S(=O)(=O)c1cccc(C(=O)OCC(=O)Nc2ccc(NC(C)=O)cc2)c1	none (no result: Pf growth 96h, Sm TGR inh, Pf growth 48h)
O=C(O)c1cccc(N2C(=O)c3cc4cccc(Br)c4cc3C2=O)c1	none
O=C(O)CCN1C(=O)/C(=C\c2ccc(-c3nc4ccccc4s3)o2)SC1=S	Sm TGR inh 50.1µM (no result: Pf growth 48h)
COC(=O)c1ccc(-n2c(C)cc(/C=N/Nc3nc(C)cc(=O)[nH]3)c2C)cc1	Pf growth 96h 13µM, Pf growth 48h 8.3µM
Cc1nc(NC2=NCN(Cc3ccccc3)CN2)nc2ccccc12	Pf growth 48h inconclusive
CC(CO)NC(=O)C1C=C2c3cccc4[nH]cc(c34)CC2N(C)C1 (stereo unspecified)	Pf growth 96h inconclusive (no result: Sm TGR inh, SARS PLpro yeast)
CCSC1=C(C#N)C(c2cccc(O)c2)CC(=O)N1 (stereo unspecified)	none (no result: Pf growth 48h)
O=C(C1CC(=O)N(c2ccc(Cl)cc2)C1)N1CCCCCC1 (stereo unspecified)	none
O=S(=O)(CCc1nc2ccccc2[nH]1)c1ccc(Br)cc1	Pf growth 96h 10µM, Pf growth 48h inconclusive
NC(=O)CSc1nnc(COc2cccc3ccccc23)o1	Pf growth 96h 12µM
COc1ccc(-c2coc3cc(OC4OC(CO)C(O)C(O)C4O)ccc3c2=O)cc1 (stereo unspecified)	Pf growth 96h 12µM
O=C(Nc1c(F)cc(F)cc1Br)c1ccco1	Sm TGR inh 45µM (no result: Pf growth 96h)

Screening data from PubChem BioAssay.
